Source: PubChem (several laboratories)
A selection: hits, their analogues and other compounds. The true share with any hit is near 8.7%.
Smad3 inh: Smad3/FoxH1 peptide binding inhibitors, primary screen, biochemical, TR-FRET. TR-FRET Smad3/Dy647-FoxH1 peptide binding, europium anti-His. inhibition, % at 25 µM. actives 0.29% (n = 88,000);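 active = compounds that reduce the energy-transfer binding signal between the protein and its labelled peptide by more than half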
PostGolgi ctrl: growth inhibition of yeast control strain, primary screen, counter-screen for post-Golgi transport modulator project; efflux-deficient yeast background strain, growth absorbance A615, 16 h; AID 738, 2007; actives 5% (n = 98,000); inhibition, % at 10 µM
Cav3 T inh: Cav3.2 calcium influx blockers – cell-based, Fluo-4 calcium fluorescence, FDSS, MLSMR library, primary screen. AID 449739, 2010. Cav3.2-expressing cells; active compounds read low. actives 4% (n = 100,000). Voltage-dependent T-type calcium channel subunit alpha-1H (Homo sapiens), O95180. B-score at 10 µM;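 active = single-dose well whose peak fluorescence ratio is a statistical outlier from its plate by either plate-standardised score or position-corrected B-score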
PostGolgi yeast: phenotypic screen on post-Golgi transport, primary screen | post-Golgi transport phenotypic cell assay | inhibition, % at 10 µM | actives 0.9% (n = 98,000) | AID 739, 2007;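 also: yeast cells grown in 1536-well plates; yeast grown about 18 h at 30C before absorbance read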
TNAP act mid DEA: human TNAP enzyme activators, primary screen, biochemical, luminescent, intermediate phosphate acceptor level | 64,000 tested, under 10 active | purified TNAP, CDP-star luminescence, 100 mM DEA, 30 min; active compounds read high; scale: 0 levamisole-inhibited, 1 vehicle-only enzyme | activation factor at 20 µM | Alkaline phosphatase, tissue-nonspecific isozyme (Homo sapiens), P05186 | AID 813, 2007;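 active = activation factor of at least 2 at 20 µM, relative to controls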
DAT uptake mod: changed hDAT dopamine uptake under cocaine IC80, either direction, primary screen, cocaine antagonist project, cell-based, LLC-PK1 hDAT, [14C]-dopamine uptake, MLSMR. Sodium-dependent dopamine transporter (Homo sapiens), Q01959. LLC-PK1 hDAT cells, [14C]-dopamine uptake with cocaine IC80; actives deviate in either direction. B-score at 10 µM. actives 1.3% (n = 110,000);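 active = Z score or B-score, a plate-position-corrected score, falls beyond the plate's 99.7% confidence bounds, in either direction; inactive = both scores lie inside the 99.7% bounds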
Each line names hits and unclear results; the compound was inactive in the other large screens. Rule as the data show it, unless noted: active = inhibition above about 30%; inactive = the rest.

COc1ccc(N2C(=O)C(Cl)=C(N(CCO)Cc3ccccc3)C2=O)cc1	none
CC(=Nc1ccccc1)c1sc2ccccc2c1O	DAT uptake mod 2.27 (no result: TNAP act mid DEA)
Cc1cc(C)cc(NC(=O)c2ccc(CSc3nnc(C)s3)cc2)c1	Cav3 T inh -11 (no result: Smad3 inh, TNAP act mid DEA)
N#Cc1c(N)c(C#N)c(-c2ccc(O)cc2)c2c1CCCC2	PostGolgi ctrl 34, Cav3 T inh -5.6
CCOC(=O)c1ccc(NC(=O)CSc2nnc(COc3ccccc3OC)n2CC)cc1	none
CSC1=C(C#N)C2(CCCC2)C(C#N)=C(N)N1	none (no result: PostGolgi ctrl, Cav3 T inh, PostGolgi yeast)
O=C(CN(C(=O)CNC(=O)c1ccco1)c1ccc(Cl)c(Cl)c1)NC1CCCCC1	Cav3 T inh -4.3
Nc1c(C(=O)C2CC2)sc2nc(-c3cccs3)cc(C(F)(F)F)c12	Cav3 T inh -7.9 (no result: TNAP act mid DEA)
COc1ccc2c(C)cc(SCc3c(C)noc3C)nc2c1	PostGolgi ctrl 32 (no result: Smad3 inh, TNAP act mid DEA)
COC(=O)c1c(C)oc2c1cc(NS(=O)(=O)c1cccs1)c1ccccc12	PostGolgi ctrl 37.7 (no result: TNAP act mid DEA)
O=C(NCc1ccco1)c1ccc(S(=O)(=O)N2CCCc3ccccc32)cc1	Cav3 T inh -3.89
COc1ccc2cc(CN(Cc3cccnc3)Cc3nnnn3Cc3ccccc3)c(=O)[nH]c2c1	DAT uptake mod 2.18
COc1cccc(OC)c1C(=O)NN1CCCCC1	none (no result: Smad3 inh, TNAP act mid DEA)
CCO[C@@H]1OC(C(=O)Nc2ccccc2)=C[C@H](c2ccc3c(c2)OCO3)[C@H]1CCCO	none (no result: Smad3 inh, PostGolgi ctrl, PostGolgi yeast, TNAP act mid DEA)
Cc1c(CN(C)C)c2c(n1Cc1ccccc1)C(=O)c1ccc(Br)cc1-2	none (no result: TNAP act mid DEA)
O=C(NC1CCCC1)C1(c2ccccc2)CCN(S(=O)(=O)c2ccccc2)CC1	none (no result: TNAP act mid DEA)
Cc1cccc(Cn2cc(SCC(=O)Nc3nccs3)c3ccccc32)c1	Cav3 T inh -4.6 (no result: TNAP act mid DEA)
O=C(Cc1cccs1)N1CCN(c2ccc(F)cc2)CC1	none (no result: PostGolgi ctrl, PostGolgi yeast, TNAP act mid DEA)
COc1ccc(NC(=O)CSc2nnc(CNC(=O)c3ccco3)o2)c(OC)c1	none
COc1ccc(-c2cc(C#N)nc(N3CCN(c4ccccc4)CC3)n2)cc1	none (no result: TNAP act mid DEA)
COc1cc(C(c2sc3nc(C)nn3c2O)N2CCN(c3ccccc3)CC2)cc(OC)c1OC (stereo not given)	none
CCCNC(=S)Nc1ccc(Oc2ccccc2)cc1	none (no result: Smad3 inh, TNAP act mid DEA)
Cc1ccnc(NC(=O)CCC(=O)N(CC(=O)NC2CCCCC2)c2cccc(C)c2C)c1	Cav3 T inh -6.4
Cc1ccc(NC(=O)C2CCN(S(=O)(=O)c3cccc4cccnc34)CC2)nc1	PostGolgi ctrl 32.1
Cc1ccc(NC(=O)c2c(-c3c(F)cccc3Cl)noc2C)cc1F	Cav3 T inh -8.3
Cc1ccc(-c2nnc3c4ccccc4c(C)nn23)cc1NC(=O)c1ccco1	none (no result: PostGolgi ctrl, Cav3 T inh, PostGolgi yeast, DAT uptake mod)
CCOC(=O)CSC1=C(C#N)C(c2ccc(C)cc2)C(C(=O)OC)C(=O)N1 (stereo not given)	none
Clc1ccc(-n2c(SC/C=C/c3ccccc3)nnc2-c2cccnc2)cc1	PostGolgi ctrl 35.0 (no result: TNAP act mid DEA)
Cc1cccc(-n2ncc3c(NCc4cccs4)ncnc32)c1	PostGolgi ctrl 42
Cc1cc(C)c2cc(CN(CCN3CCCC3)C(=O)Nc3ccc(F)cc3)c(=O)[nH]c2c1	none
COc1ccc(S(=O)(=O)N2CCOC2CNC(=O)C(=O)NCCc2c[nH]c3ccccc23)cc1C (stereo not given)	Cav3 T inh -3.47 (no result: Smad3 inh, PostGolgi ctrl, PostGolgi yeast, TNAP act mid DEA)
COc1ccc(CCNC(=O)CSc2cn(Cc3ccccc3)c3ccccc23)cc1OC	none (no result: Smad3 inh, PostGolgi ctrl, PostGolgi yeast, TNAP act mid DEA)
CSc1cccc(NC(=O)C2CCCN(S(=O)(=O)c3ccc(F)cc3)C2)c1 (stereo not given)	Cav3 T inh -6.31
CN(c1ccccc1)S(=O)(=O)c1ccc(C(=O)Nc2nnc(-c3ccc(F)cc3)o2)cc1	Cav3 T inh -7.5
Cc1ccc(-c2nnn(CC(=O)N(CC(=O)NC3CCCCC3)c3cnc4ccccc4c3)n2)o1	Cav3 T inh -4.37 (no result: PostGolgi ctrl, PostGolgi yeast)
COc1ccc2oc(=O)c(C(=O)N3CCN(c4ccccc4)CC3)cc2c1	DAT uptake mod 3.4
COC(=O)C1=C(O)C(C(=O)OC)C(c2ccc(C)cc2)C(C#N)(C#N)C1c1ccc(C)cc1 (stereo not given)	Cav3 T inh -5.6 (no result: PostGolgi ctrl, PostGolgi yeast, TNAP act mid DEA)
COc1ccc2nc(NC(=O)CN(c3ccc(C)cc3)S(=O)(=O)c3c(C)nn(C)c3C)sc2c1	PostGolgi ctrl 50
CCOc1ccccc1NC(=O)CN(c1ccc(C)cc1)S(=O)(=O)c1c(C)noc1C	PostGolgi ctrl 39.2, Cav3 T inh -4.72
COc1cc(C(=O)NS(=O)(=O)c2ccccc2C)ccc1Cc1cn(C)c2ccc(NC(=O)OC3CCCC3)cc12	Cav3 T inh -5.9 (no result: Smad3 inh, PostGolgi ctrl, PostGolgi yeast, TNAP act mid DEA)
COc1ccc(-c2nc(CS(=O)(=O)CC(=O)Nc3ccc(Cl)cc3)c(C)o2)cc1	Cav3 T inh -5.3
COc1ccc(C2C(C(C)=O)=C(C)N=c3s/c(=C\c4cc(C)n(C)c4C)c(=O)n32)c(OC)c1 (stereo not given)	Cav3 T inh -5
O=C(c1cccs1)N1CCN=C1SCc1cccnc1	PostGolgi ctrl 31.5
c1ccc(-n2ncc3c(NCCN4CCOCC4)ncnc32)cc1	none
CC(C)c1ccc(CN(C(=O)C2COc3ccccc3O2)C2CCS(=O)(=O)C2)cc1 (stereo not given)	PostGolgi ctrl 63, Cav3 T inh -4.4 (no result: TNAP act mid DEA)
CC(=O)N1CCN(S(=O)(=O)c2ccc(S(=O)(=O)NC3CC3)cc2)CC1	none (no result: Cav3 T inh)
C=CCSc1nnc(C)n1-c1ccc(Cl)cc1	none
CC1(C)CC(=O)C2=C(C1)Nc1cc3c(cc1C2c1ccc(F)cc1)OCO3 (stereo not given)	none (no result: TNAP act mid DEA)
COc1ccc(CNC(=O)c2noc3c2CCCC3)cc1	Cav3 T inh -5.4
Cc1c(C(=O)N2CCN(c3ccccc3F)CC2)sc2nc(-c3ccccc3)cn12	PostGolgi ctrl 35
CC(C)c1nc(NCCN2CCOCC2)c(C#N)c2c1COC(C)(C)C2	PostGolgi ctrl 60
CCOC(=O)c1ccc(Oc2nc(NC)nc(Nc3ccccc3)n2)cc1	none (no result: TNAP act mid DEA)
Cc1onc(-c2c(F)cccc2Cl)c1C(=O)NCC1COc2ccccc2O1 (stereo not given)	PostGolgi ctrl 37
CCOC(=O)c1c(C)nc2sccn12	none
c1ccc(-c2nc(N3CCCCCC3)c3ccccc3n2)nc1	DAT uptake mod 2.1 (no result: Cav3 T inh)
CNC(=O)[C@@H]1C[C@H]1[C@@H](NC(=O)CNC(=O)OCc1ccccc1)c1ccccc1	none (no result: Smad3 inh, PostGolgi ctrl, PostGolgi yeast, TNAP act mid DEA)
Cc1cc(C)nc(SCC(=O)Nc2sc3c(c2C#N)CCC(C)C3)n1 (stereo not given)	none (no result: PostGolgi ctrl, PostGolgi yeast, TNAP act mid DEA)
Cc1ccc(C)c2[nH]c(=O)c(CN(CCN3CCCC3)C(=O)Nc3cccc(Cl)c3)cc12	Cav3 T inh -7.6
CCc1ccc(NC(=O)CN(c2ccc3c(c2)OCO3)S(=O)(=O)c2c(C)noc2C)cc1	none
